Experimental findings from PMC7862700, “An all-to-all approach to the identification of sequence-specific readers for epigenetic DNA modifications on cytosine” are described below.

What all share (experiment): DAPPL (digital affinity profiling via proximity ligation, sequencing); 10 mM Tris-HCl pH 7.5, 50 mM NaCl, 1 mM DTT, 4% glycerol, room temperature, 30 min; GST-TFs on glutathione beads, 16-mer random dsDNA library, 0.1% formaldehyde crosslink after washing; high values mean tight binding
The target in one assay is T1, FEV (Homo sapiens, UniProt Q99581 1-238).
T1 sequence: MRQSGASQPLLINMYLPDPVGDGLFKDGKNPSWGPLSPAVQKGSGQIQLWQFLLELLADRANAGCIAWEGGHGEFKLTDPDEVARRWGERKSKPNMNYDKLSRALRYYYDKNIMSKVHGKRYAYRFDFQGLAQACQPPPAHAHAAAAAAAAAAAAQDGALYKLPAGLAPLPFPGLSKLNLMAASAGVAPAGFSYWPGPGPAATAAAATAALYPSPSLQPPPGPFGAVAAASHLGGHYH
The following applies: protein: recombinant; tags: N-terminal GST; dsDNA, one strand shown. The gist of the method: (§1)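 Pools were built from human transcription factors expressed in yeast as GST fusions, captured on glutathione beads and DNA-barcoded, along with a tag-only sample. Incubation with 200 nmole of a 16-mer random double-stranded DNA library lasted 30 min at room temperature in Tris/NaCl/DTT/glycerol buffer, and was followed by washing, 0.1% formaldehyde crosslinking, proximity ligation, PCR amplification and Illumina NextSeq500 sequencing. Binding signal is the quotient of each hexamer's read frequency for a factor and its frequency for the tag-only sample.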

The target of a further assay is ETV5 (Homo sapiens, UniProt P41161 1-510). Conditions: protein: recombinant; tags: N-terminal GST; dsDNA, one strand shown. The gist of the method: as §1
Another assay addresses HSF1 (Homo sapiens, UniProt Q00613 1-529). Conditions: protein: recombinant; tags: N-terminal GST; chain copies: 3; dsDNA, one strand shown. Summed up: as §1
The target in the next assay is T2, SPIC (Homo sapiens, UniProt Q8N5J4 1-248).
T2 sequence: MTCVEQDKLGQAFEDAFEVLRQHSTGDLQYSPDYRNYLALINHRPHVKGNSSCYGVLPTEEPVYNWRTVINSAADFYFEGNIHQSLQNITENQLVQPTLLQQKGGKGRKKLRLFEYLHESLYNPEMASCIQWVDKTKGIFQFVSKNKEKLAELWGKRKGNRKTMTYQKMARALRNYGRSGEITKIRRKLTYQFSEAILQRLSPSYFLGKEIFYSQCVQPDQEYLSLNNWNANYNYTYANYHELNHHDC
The following applies: protein: recombinant; tags: N-terminal GST; dsDNA, one strand shown. Summed up: as §1

A further assay concerns the target ELF4 (Homo sapiens, UniProt Q99607 1-663). The following applies: protein: recombinant; tags: N-terminal GST; dsDNA, one strand shown. The gist of the method: as §1
The target in another assay is T3, ELK4 (Homo sapiens, UniProt P28324-2 1-405).
T3 sequence: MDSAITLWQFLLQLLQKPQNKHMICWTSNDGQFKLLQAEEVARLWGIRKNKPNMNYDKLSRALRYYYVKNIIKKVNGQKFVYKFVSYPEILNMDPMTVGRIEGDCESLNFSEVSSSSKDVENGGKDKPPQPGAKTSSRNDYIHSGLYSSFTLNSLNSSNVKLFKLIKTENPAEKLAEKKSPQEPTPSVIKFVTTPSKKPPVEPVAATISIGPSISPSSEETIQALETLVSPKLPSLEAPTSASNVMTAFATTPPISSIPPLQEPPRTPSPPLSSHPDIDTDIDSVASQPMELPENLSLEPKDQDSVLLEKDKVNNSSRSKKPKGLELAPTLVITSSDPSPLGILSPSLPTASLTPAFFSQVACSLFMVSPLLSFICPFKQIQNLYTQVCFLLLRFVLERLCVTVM
The following applies: protein: recombinant; tags: N-terminal GST; dsDNA, one strand shown. Summed up: as §1

The next assay concerns the target T4, ETV2 (Homo sapiens, UniProt O00321 1-342).
T4 sequence: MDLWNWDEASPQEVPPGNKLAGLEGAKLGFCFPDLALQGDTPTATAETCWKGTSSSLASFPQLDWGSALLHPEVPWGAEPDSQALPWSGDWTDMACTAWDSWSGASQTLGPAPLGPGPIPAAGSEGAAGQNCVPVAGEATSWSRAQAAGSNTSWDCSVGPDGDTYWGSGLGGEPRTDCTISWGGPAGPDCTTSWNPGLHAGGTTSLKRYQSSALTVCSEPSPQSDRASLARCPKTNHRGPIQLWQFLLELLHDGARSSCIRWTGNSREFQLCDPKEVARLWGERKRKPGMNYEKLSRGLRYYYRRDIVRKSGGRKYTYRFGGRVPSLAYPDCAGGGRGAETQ
Conditions: protein: recombinant; tags: N-terminal GST; dsDNA, one strand shown. The gist of the method:
as §1

The next assay concerns the target T5, ELF3 (Homo sapiens, UniProt P78545 1-371).
T5 sequence: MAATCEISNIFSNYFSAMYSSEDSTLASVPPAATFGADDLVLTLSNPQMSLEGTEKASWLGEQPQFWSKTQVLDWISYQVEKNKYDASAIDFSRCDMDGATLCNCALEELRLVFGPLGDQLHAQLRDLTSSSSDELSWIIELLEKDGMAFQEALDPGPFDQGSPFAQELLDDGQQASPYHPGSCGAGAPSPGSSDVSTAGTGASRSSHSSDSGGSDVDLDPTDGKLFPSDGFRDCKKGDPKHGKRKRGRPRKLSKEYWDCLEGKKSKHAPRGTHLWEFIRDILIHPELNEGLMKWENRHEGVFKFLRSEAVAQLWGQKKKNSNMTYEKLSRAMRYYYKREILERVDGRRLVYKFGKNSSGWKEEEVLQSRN
Conditions: protein: recombinant; tags: N-terminal GST; dsDNA, one strand shown. The gist of the method:
as §1

The target in a further assay is CRX (Homo sapiens, UniProt O43186 1-299). Conditions: protein: recombinant; tags: N-terminal GST; dsDNA, one strand shown. The gist of the method:
as §1

The target of another assay is ETV1 (Homo sapiens, UniProt P50549 1-477). The following applies: protein: recombinant; tags: N-terminal GST; dsDNA, one strand shown. The gist of the method: as §1
For the next assay, the target named is T6, ERF (Homo sapiens, UniProt P50548 1-548).
T6 sequence: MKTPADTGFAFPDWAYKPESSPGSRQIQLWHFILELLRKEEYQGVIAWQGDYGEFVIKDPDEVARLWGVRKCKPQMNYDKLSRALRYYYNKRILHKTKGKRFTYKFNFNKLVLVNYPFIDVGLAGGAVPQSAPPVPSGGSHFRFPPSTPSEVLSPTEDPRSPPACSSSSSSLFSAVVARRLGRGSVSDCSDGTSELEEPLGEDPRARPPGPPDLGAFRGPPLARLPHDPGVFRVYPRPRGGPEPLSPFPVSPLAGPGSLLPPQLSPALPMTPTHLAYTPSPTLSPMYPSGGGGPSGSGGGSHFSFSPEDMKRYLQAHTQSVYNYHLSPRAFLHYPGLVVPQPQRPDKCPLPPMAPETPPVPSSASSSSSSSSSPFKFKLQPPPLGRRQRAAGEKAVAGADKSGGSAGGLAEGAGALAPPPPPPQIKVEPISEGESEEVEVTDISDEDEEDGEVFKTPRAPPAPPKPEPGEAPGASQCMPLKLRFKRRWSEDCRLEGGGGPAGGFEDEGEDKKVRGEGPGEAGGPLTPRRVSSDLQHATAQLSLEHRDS
The following applies: protein: recombinant; tags: N-terminal GST; dsDNA, one strand shown. The gist of the method:
as §1

For the next assay, the target named is T7, ETV3L (Homo sapiens, UniProt Q6ZN32 1-361).
T7 sequence: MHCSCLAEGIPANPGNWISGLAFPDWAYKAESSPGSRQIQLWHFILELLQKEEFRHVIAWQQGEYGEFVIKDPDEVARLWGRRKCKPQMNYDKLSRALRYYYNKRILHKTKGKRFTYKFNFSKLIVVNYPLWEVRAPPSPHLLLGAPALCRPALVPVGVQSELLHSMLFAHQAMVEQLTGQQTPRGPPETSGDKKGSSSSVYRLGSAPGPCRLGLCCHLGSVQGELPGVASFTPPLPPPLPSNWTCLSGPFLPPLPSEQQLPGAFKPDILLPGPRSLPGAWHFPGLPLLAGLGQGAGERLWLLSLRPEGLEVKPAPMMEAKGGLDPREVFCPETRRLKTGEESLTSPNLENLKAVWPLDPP
Conditions: protein: recombinant; tags: N-terminal GST; dsDNA, one strand shown. Summed up:
as §1

A further assay has as its target T8, ETS2 (Homo sapiens, UniProt P15036 1-469).
T8 sequence: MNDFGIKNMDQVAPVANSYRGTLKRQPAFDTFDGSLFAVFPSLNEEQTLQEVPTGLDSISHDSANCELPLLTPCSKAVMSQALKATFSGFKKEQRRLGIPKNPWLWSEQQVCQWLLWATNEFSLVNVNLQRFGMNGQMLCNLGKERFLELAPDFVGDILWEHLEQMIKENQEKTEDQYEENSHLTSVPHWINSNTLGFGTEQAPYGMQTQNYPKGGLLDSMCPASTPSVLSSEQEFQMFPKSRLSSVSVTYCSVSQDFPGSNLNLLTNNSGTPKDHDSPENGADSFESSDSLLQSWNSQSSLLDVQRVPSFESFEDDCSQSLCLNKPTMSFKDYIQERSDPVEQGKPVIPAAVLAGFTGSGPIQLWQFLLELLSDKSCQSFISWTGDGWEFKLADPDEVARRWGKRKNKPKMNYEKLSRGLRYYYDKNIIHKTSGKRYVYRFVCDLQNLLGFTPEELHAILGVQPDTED
Conditions: protein: recombinant; tags: N-terminal GST; dsDNA, one strand shown. The gist of the method:
as §1

The next assay deals with T9, SPDEF (Homo sapiens, UniProt O95238 1-335).
T9 sequence: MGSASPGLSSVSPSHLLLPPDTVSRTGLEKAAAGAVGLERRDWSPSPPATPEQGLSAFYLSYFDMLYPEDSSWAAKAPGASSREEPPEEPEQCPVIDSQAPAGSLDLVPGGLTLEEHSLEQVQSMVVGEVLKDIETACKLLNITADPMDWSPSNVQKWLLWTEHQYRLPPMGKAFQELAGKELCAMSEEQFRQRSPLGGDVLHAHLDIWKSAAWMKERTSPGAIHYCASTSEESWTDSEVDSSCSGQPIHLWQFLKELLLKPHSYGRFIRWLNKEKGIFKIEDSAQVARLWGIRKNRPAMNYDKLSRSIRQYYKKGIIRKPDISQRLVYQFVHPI
Conditions: protein: recombinant; tags: N-terminal GST; dsDNA, one strand shown. The gist of the method:
as §1

The target of another assay is T10, ETV7 (Homo sapiens, UniProt Q9Y603 1-341).
T10 sequence: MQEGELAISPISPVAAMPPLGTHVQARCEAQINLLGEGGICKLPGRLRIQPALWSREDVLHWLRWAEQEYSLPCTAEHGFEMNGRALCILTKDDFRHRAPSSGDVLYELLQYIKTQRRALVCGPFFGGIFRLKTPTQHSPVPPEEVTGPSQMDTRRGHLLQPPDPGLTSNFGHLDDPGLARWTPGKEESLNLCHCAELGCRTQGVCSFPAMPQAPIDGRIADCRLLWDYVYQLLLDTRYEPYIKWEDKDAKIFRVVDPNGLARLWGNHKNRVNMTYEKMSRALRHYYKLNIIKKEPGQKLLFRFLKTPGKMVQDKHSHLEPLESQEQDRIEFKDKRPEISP
Conditions: protein: recombinant; tags: N-terminal GST; dsDNA, one strand shown. The gist of the method:
as §1

For a further assay, the target named is T11, ELF5 (Homo sapiens, UniProt Q9UKW6-2 1-255).
T11 sequence: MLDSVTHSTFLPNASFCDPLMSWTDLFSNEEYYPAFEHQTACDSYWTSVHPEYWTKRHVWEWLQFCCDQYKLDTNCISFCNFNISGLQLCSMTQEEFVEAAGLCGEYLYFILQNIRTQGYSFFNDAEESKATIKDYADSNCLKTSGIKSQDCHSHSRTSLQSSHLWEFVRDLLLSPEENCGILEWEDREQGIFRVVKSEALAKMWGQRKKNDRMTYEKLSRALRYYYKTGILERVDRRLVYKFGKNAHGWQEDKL
The following applies: protein: recombinant; tags: N-terminal GST; dsDNA, one strand shown. Summed up: as §1

A further assay deals with T12, ETV3 (Homo sapiens, UniProt P41162-2 1-143).
T12 sequence: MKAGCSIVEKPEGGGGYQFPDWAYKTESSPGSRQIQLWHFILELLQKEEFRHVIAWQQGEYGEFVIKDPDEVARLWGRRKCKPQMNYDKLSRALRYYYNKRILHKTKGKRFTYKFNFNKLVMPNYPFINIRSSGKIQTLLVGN
Conditions: protein: recombinant; tags: N-terminal GST; dsDNA, one strand shown. Summed up:
as §1

The next assay addresses ETV6 (Homo sapiens, UniProt P41212 1-452). Conditions: protein: recombinant; tags: N-terminal GST; dsDNA, one strand shown. Summed up:
as §1

Sequence of HSF1 (Q00613 whole entry): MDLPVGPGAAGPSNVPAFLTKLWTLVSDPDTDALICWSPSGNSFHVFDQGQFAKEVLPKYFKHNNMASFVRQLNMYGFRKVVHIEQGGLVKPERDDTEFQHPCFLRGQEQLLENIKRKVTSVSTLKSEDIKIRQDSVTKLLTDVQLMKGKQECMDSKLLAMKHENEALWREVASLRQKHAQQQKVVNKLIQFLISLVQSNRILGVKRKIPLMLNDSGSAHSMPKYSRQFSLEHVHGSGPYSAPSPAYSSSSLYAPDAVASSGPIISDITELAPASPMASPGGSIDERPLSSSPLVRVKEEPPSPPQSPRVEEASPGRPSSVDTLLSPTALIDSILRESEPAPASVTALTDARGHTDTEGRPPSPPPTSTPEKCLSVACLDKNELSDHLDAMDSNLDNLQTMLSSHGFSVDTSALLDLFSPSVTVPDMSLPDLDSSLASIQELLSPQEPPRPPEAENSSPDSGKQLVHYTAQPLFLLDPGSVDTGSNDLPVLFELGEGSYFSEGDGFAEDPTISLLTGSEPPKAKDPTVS
Sequence of CRX (O43186 whole entry): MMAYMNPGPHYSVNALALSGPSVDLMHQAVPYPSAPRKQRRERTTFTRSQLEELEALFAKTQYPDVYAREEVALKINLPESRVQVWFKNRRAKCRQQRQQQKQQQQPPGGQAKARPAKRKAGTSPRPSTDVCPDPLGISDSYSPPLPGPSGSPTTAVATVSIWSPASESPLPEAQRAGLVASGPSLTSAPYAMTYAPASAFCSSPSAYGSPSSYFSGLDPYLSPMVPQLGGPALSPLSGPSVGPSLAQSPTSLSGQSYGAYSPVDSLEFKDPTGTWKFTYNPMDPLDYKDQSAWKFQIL
Sequence of ETV5 (P41161 whole entry): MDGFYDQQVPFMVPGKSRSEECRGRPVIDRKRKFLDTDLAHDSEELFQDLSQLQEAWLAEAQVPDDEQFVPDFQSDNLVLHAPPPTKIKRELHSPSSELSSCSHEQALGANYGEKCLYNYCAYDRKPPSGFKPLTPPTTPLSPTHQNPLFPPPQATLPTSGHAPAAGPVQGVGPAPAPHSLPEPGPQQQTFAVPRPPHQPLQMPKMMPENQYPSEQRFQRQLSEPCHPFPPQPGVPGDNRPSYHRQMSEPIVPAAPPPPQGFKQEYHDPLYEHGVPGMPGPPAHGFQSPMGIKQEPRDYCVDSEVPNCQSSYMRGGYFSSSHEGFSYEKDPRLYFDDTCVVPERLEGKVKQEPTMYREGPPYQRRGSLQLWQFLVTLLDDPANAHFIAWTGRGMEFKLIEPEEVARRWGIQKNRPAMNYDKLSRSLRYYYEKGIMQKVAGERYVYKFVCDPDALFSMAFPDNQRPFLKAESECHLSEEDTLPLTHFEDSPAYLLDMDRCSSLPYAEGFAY
Sequence of ETV6 (P41212 whole entry): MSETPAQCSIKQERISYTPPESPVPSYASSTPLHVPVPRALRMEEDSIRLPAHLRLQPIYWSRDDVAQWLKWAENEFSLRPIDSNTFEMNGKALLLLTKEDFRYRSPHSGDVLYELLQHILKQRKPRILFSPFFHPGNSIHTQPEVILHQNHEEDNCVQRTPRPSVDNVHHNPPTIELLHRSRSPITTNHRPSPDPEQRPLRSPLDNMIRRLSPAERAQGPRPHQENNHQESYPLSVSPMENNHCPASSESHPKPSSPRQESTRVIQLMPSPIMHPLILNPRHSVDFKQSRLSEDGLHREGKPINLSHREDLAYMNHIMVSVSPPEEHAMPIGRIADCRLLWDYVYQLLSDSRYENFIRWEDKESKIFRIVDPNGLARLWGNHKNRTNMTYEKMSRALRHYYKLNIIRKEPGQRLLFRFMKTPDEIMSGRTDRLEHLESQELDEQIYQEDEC
Sequence of ELF4 (Q99607 whole entry): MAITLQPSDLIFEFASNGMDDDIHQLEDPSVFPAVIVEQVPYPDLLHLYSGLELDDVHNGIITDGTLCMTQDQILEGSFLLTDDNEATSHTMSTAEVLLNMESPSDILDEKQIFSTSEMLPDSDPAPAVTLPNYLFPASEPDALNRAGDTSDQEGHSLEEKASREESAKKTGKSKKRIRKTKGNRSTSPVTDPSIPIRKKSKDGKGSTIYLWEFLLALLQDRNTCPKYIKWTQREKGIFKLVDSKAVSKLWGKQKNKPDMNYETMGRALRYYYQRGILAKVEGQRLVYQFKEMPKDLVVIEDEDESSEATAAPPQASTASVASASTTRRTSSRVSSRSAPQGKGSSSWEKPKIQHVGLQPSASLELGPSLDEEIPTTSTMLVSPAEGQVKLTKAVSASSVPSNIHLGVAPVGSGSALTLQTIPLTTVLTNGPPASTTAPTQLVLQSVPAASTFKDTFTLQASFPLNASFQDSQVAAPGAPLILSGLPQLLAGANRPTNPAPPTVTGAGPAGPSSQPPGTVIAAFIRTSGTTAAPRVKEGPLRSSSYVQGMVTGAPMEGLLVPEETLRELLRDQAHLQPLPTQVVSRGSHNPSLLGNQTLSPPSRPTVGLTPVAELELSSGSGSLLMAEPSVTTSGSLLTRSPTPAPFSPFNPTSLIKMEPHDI
Sequence of ETV1 (P50549 whole entry): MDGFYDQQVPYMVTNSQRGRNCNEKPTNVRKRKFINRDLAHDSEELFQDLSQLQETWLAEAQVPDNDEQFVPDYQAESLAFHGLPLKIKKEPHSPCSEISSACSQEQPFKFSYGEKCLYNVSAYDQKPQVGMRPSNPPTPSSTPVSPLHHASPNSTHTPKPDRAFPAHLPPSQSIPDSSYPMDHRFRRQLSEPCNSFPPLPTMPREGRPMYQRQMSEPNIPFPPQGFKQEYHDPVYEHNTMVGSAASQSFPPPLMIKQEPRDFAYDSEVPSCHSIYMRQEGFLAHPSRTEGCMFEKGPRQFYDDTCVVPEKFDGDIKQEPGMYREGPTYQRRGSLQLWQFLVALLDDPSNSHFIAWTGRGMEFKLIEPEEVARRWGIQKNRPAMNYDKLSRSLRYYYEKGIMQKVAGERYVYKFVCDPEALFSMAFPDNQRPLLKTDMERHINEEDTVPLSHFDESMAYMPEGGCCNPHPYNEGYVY

As for CCTTCC, the binding signal with FEV was 2.78 fold enrichment (6-mer frequency, TF over GST control); with ETV5, 2.73 fold enrichment (6-mer frequency, TF over GST control); in the assay with HSF1 it was 1.81 fold enrichment (6-mer frequency, TF over GST control); in the assay with SPIC it was 2.36 fold enrichment (6-mer frequency, TF over GST control); in the assay with ELF4, 2.5 fold enrichment (6-mer frequency, TF over GST control); in the assay with ELK4 it was 2.19 fold enrichment (6-mer frequency, TF over GST control). The binding signal in the assay with ETV2 was 2.51 fold enrichment (6-mer frequency, TF over GST control); with ELF3, 2.27 fold enrichment (6-mer frequency, TF over GST control); in the assay with CRX, 1.26 fold enrichment (6-mer frequency, TF over GST control); with ETV1, 2.55 fold enrichment (6-mer frequency, TF over GST control); in the assay with ERF it was 2.26 fold enrichment (6-mer frequency, TF over GST control); with ETV3L it was 2.48 fold enrichment (6-mer frequency, TF over GST control). For the same sequence, the binding signal with ETS2 was 2.41 fold enrichment (6-mer frequency, TF over GST control); with SPDEF, 2.44 fold enrichment (6-mer frequency, TF over GST control); in the assay with ETV7, 2.45 fold enrichment (6-mer frequency, TF over GST control); with ELF5 it was 3.65 fold enrichment (6-mer frequency, TF over GST control); in the assay with ETV3, 2.88 fold enrichment (6-mer frequency, TF over GST control); with ETV6, 2.74 fold enrichment (6-mer frequency, TF over GST control).
